In PubChem BioAssay (NCI):
About 79,000 compounds went through this panel and 15% of them were active in at least one assay; those are over-represented in the sample as a whole. A number with no mark means an inactive call. Activity calls are given as the source filed them. No stated cut-off is given here; in the data, active means growth inhibition above about 70%; inactive means the rest.

Assays:
[1] = NCI Yeast Anticancer Drug Screen. Data for the rad50 strain (AID 155);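 further: 0% = growth of vehicle-only cultures of the same strain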; settings: S. cerevisiae rad50 strain growth inhibition, hits give high values
Summary of the method: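 Readout: growth inhibition relative to vehicle-treated cultures. Compound exposure was carried out in a genetically defined yeast strain deficient in DNA damage repair.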

[2] = NCI Yeast Anticancer Drug Screen. Data for the mec2-1 strain (AID 157); settings: S. cerevisiae mec2-1 strain, hits give high values
Summary of the method: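 Mutant yeast (mec2-1) grown with compound; growth inhibition relative to vehicle control reported.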

[3] = NCI Yeast Anticancer Drug Screen. Data for the sgs1 mgt1 strain (AID 161);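 further: 0% = growth of cultures given vehicle only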; settings: S. cerevisiae sgs1 mgt1 strain, hits give high values
Summary of the method: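 This yeast growth screen uses a strain with defined DNA-repair lesions; compound-treated growth is compared with vehicle-treated growth.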

[4] = NCI Yeast Anticancer Drug Screen. Data for the cln2 rad14 strain (AID 165);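 further: 0% = growth equal to vehicle treated cultures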; settings: S. cerevisiae cln2 rad14 strain, hits give high values
Summary of the method: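 Readout is yeast growth inhibition versus vehicle-treated controls, using a strain with cln2 and rad14 alterations exposed to compound.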

[5] = NCI Yeast Anticancer Drug Screen. Data for the bub3 strain (AID 167); settings: S. cerevisiae bub3 mutant strain, hits give high values
Summary of the method: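 Readout: yeast growth inhibition, expressed relative to vehicle-only wells. The test organism is a mutant strain from a panel with lesions in DNA repair or checkpoint genes.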

[6] = NCI Yeast Anticancer Drug Screen. Data for the mlh1 rad18 strain (AID 175); settings: S. cerevisiae mlh1 rad18 strain growth inhibition, hits give high values
Summary of the method: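 Genetically defined yeast (DNA repair-deficient) exposed to compounds; growth inhibition determined relative to vehicle.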

[7] = at 5.0 µM (retest, dose inferred, filed as 0.5)
[8] = at 50.0 µM (retest, dose inferred, filed as 5.0)

| Structure (SMILES) | growth inhibition [1, 7] [%] | growth inhibition [1, 8] | growth inhibition ([1]; at 50.0 µM) | growth inhibition [2, 7] [%] | growth inhibition [2, 8] | growth inhibition ([2]; at 50.0 µM) | growth inhibition [3, 7] [%] | growth inhibition [3, 8] | growth inhibition ([3]; at 50.0 µM) | growth inhibition [4, 7] [%] | growth inhibition [4, 8] | growth inhibition ([4]; at 50.0 µM) | growth inhibition [5, 7] [%] | growth inhibition [5, 8] | growth inhibition ([5]; at 50.0 µM) | growth inhibition [6, 7] [%] | growth inhibition [6, 8] | growth inhibition ([6]; at 50.0 µM) |
| --- | --- | --- | --- | --- | --- | --- | --- | --- | --- | --- | --- | --- | --- | --- | --- | --- | --- | --- |
| CN(CC(=O)O)c1ncc2c(n1)-c1ccccc1OC2 | 17 | 13% | 48.6% | 8 | 12% | 57.1% | 6 | 17% | -21% | 14 | 18% | -23.5% | 12 | 15% | -28.1% | 14 | 10% | -55.2% |
| Cc1c2cc[n+](C)cc2c(C)c2c1sc1ccccc12 | 21 | 97% (active) | 39.4% | -2 | 98% (active) | 91.2% (active) | 18 | 99% (active) | 90.8% (active) | 4 | 97% (active) | 91.5% (active) | 16 | 99% (active) | 92.7% (active) | 8 | 97% (active) | 91.5% (active) |
| N#CSCc1ccc(Cl)c(CSC#N)c1 | 18 | 99% (active) | 99% (active) | 4 | 99% (active) | 99.3% (active) | 8 | 99% (active) | 98.8% (active) | 10 | 98% (active) | 98.2% (active) | 16 | 100% (active) | 98.8% (active) | 10 | 99% (active) | 99% (active) |
| CS(=O)(=O)OC1COC2C(I)COC12 (centres undefined) | -1 | 55% | 7.85% | 3 | 58% | -11.8% | -1 | 83% (active) | 1.85% | 5 | 30% | 13.7% | -1 | 83% (active) | 77.3% (active) | 2 | 84% (active) | 19.9% |
| FC(F)(F)c1nc(S)cc(=S)[nH]1 | 1 | 13% | -21.2% | 4 | 17% | 24.9% | 7 | 26% | -5.45% | -2 | 22% | 54% | -2 | 31% | 58.3% | -4 | 10% | -30% |
| C(=N\Nc1ccc2ccccc2n1)/c1ccccn1.CC(=O)[O-].CC(=O)[O-].[Zn+2] | -4 | 2% | 16.7% | 2 | -2% | 39.3% | -3 | -3% | 84.3% (active) | -3 | 0% | -19.6% | -1 | -1% | 18.3% | 2 | 0% | 57.4% |
| CCN(CC)CCCNc1nccc2c(C)c3[nH]c4ccncc4c3cc12 | 41 | 54% | 59.4% | 18 | 33% | -2% | 38 | 43% | -1.7% | 19 | 23% | 10.1% | 24 | 22% | -6.45% | 48 | 64% | -36.5% |
| CC(C)OC(=O)c1cc([N+](=O)[O-])cc([N+](=O)[O-])c1Sc1ncnc2nc[nH]c12 | 49 | 54% | 14.2% | 11 | 49% | 15.5% | 44 | 83% (active) | 20.9% | 44 | 57% | 65.8% | 45 | 79% (active) | 24.7% | 35 | 42% | 66.8% |
| C=C(Cl)C(=NC(C)(C)C)Nc1ccccc1C | 27 | 53% | 69.3% | 20 | 56% | 74.9% (active) | 25 | 61% | 81.4% (active) | 29 | 37% | 66% | 22 | 60% | 83.8% (active) | 30 | 80% (active) | 40.1% |
| CNC(=O)c1ccc(OC)cc1C1(O)c2ccccc2CCc2ccccc21 | 40 | 64% | 58.6% | 34 | 49% | 45% | 36 | 78% (active) | 80.5% (active) | 27 | 49% | 46.4% | 37 | 87% (active) | 58.8% | 46 | 76% (active) | 58.8% |
| CC(C(=O)O)c1cn(Cc2ccccc2)c2ccccc12 (centres undefined) | -2 | 61% | 4.65% | 6 | 58% | 43.2% | -28 | 36% | 31.4% | 6 | 85% (active) | -8.85% | 21 | 80% (active) | -43.8% | 6 | 34% | 38.9% |
| CC[n+]1c(/C=C/c2cc(C(=O)OC)n3c2sc2ccccc23)sc2ccccc21 | 43 | 99% (active) | 99% (active) | 38 | 99% (active) | 99.2% (active) | 3 | 99% (active) | 99.2% (active) | 25 | 99% (active) | 98.4% (active) | 49 | 99% (active) | 98.6% (active) | 61 | 99% (active) | 98.8% (active) |
| CCOP(=O)(CCCOc1cc(Cl)c(Cl)cc1Cl)OCC | 1 | 99% (active) | 98.7% (active) | 2 | 99% (active) | 98.9% (active) | 14 | 100% (active) | 99% (active) | 7 | 99% (active) | 93.7% (active) | 6 | 99% (active) | 94.2% (active) | 2 | 99% (active) | 98.6% (active) |
| COc1cc(C(c2cc3c(cc2O)OCO3)N2CCCCC2)cc(OC)c1OC (centres undefined) | -4 | 13% | 25% | 0 | 20% | 34.6% | -5 | -33% | 21.8% | -6 | -3% | 67.5% | -1 | 4% | 31.6% | -6 | 6% | 62.6% |
| COC(=O)c1nc2ccc([N+](=O)[O-])cc2n1O | -154 | -155% | 2.25% | -54 | -59% | 19.8% | -60 | -70% | 2.95% | -53 | -60% | 36% | -68 | -80% | 4.8% | -116 | -111% | 4.3% |
| C/C(=N/Nc1ccccc1)C(=O)O | 18 | 97% (active) | 97.8% (active) | 6 | 88% (active) | 97.8% (active) | 11 | 50% | 97.7% (active) | 8 | 96% (active) | 98% (active) | 6 | 96% (active) | 97.4% (active) | 28 | 98% (active) | 97.2% (active) |
| Cc1c(N)cccc1[N+](=O)[O-] | 2 | 8% | 97.8% (active) | -6 | 6% | 98.6% (active) | -3 | -1% | 97.4% (active) | -1 | 7% | 95.5% (active) | 3 | 15% | 98.2% (active) | 0 | 2% | 98.5% (active) |
| COC(=O)c1n[nH]c(C)c1N=NN1CCC(C(N)=O)CC1 | 30 | 98% (active) | 98.3% (active) | -8 | 99% (active) | 99.2% (active) | -13 | 99% (active) | 98.8% (active) | -1 | 99% (active) | 97.8% (active) | -5 | 98% (active) | 98.2% (active) | 36 | 99% (active) | 99.2% (active) |
